Inconclusive results are not listed. Calls of active or inactive are those of the source. The call rests on the fitted dose curve; in most records, active means well fitted inhibition curve with a large enough effect; inconclusive means small, poorly fitted or top-dose-only effect; inactive means no such curve, though single readings can be large or run the other way.
Target: Coelenterazine h 2-monooxygenase (Renilla reniformis) (UniProt P27652)
Test: qHTS Assay for Inhibitors of Sea Pansy Luciferase from the GSK Published Protein Kinase Inhibitor Set
Conditions: purified Renilla luciferase, luminescence; series mostly up to 57.5 µM
Procedure, shortened: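 Purified R. reniformis luciferase (1 nM final) with 5 uM coelenterazine h in 50 mM Tris acetate pH 7.5, 100 uM NaCl, 0.01% Tween-20, 0.05% BSA. A titration, about 60 uM to 300 pM; luminescence read after about 2 min.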

Sequence of Coelenterazine h 2-monooxygenase (Renilla reniformis) (P27652 whole entry, looked up): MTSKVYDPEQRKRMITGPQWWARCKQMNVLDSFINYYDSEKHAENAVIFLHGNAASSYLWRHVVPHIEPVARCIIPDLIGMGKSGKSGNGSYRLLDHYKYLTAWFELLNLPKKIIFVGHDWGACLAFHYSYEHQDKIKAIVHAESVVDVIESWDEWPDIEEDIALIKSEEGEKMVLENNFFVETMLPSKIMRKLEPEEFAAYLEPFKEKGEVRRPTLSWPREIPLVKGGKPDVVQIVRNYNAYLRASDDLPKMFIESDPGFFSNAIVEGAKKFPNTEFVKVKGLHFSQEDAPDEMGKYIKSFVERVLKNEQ

Potency, inactive:
N#Cc1ccc2c(-c3ccnc(NC4CC4)n3)c(-c3ccc(F)cc3)nn2c1
COc1cccc(-c2c[nH]c3c(NN=Cc4ccncc4)ncnc23)c1
c1ccc(Oc2ccc(Nc3ncc(-c4ccccc4)o3)cc2)cc1
COc1cc(C=NNc2ncnc3c2cnn3C(C)C)ccc1O
Nc1nccc(-c2c(-c3ccc(F)cc3)ncn2CCCN2CCOCC2)n1
COc1cc2ncn(-c3cc(OCc4ccccc4C(F)(F)F)c(C(C)=O)s3)c2cc1OC
CS(=O)(=O)CCNCc1ccc(-c2ccc3ncnc(Nc4ccc(OCc5ccccc5)cc4)c3c2)o1

Source: PubChem BioAssay AID652015 (National Center for Advancing Translational Sciences (NCATS), 2013)
